Consider 87 sequences from the supplement of paper PMC3334620.

The full ranking holds about 33,000 sequences; the median of “E-score (-0.5 to 0.5)” is about -0.016, and the highest 2% start at about 0.3. For the sample, the highest values were picked, then their nearest neighbours and some sequences at random.

This assay concerns the target T1, Yer184c (UniProt P39961).
T1 sequence: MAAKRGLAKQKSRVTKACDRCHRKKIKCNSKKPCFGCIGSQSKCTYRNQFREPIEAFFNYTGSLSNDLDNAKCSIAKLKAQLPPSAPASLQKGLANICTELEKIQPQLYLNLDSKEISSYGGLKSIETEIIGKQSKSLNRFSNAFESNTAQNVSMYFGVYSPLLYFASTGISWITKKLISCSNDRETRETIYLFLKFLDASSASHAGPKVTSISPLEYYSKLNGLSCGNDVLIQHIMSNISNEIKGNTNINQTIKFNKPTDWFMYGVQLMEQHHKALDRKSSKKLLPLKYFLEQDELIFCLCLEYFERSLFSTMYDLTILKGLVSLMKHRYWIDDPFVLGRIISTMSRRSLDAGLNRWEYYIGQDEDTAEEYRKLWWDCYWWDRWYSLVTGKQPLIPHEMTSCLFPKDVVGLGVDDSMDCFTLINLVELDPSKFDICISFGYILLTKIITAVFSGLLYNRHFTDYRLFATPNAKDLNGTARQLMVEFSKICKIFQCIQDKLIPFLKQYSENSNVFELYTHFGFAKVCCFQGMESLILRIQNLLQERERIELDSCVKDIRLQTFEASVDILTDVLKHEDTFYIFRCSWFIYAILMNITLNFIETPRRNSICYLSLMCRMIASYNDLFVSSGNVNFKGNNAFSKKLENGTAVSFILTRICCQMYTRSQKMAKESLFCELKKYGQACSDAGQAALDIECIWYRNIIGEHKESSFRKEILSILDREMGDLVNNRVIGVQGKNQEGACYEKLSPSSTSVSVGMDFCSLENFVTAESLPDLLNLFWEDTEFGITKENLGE
The assay can be described thus: PBM E-score (8-mer binding enrichment) (E-score (-0.5 to 0.5)); higher = stronger / more preferred TF binding. The following applies: protein concentration: 100 nM; construct: GST-full length. The procedure: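 Universal 'all 10-mer' protein binding microarrays (Agilent AMADID 015681) probed with GST-tagged S. cerevisiae TFs (full-length or DBD) made by in vitro transcription/translation (PURExpress), about 100-200 nM. Bound TF was detected with fluorescent anti-GST. Each ungapped 8-mer (which stands for itself and its reverse complement) is scored by the PBM enrichment score (E-score), a modified Wilcoxon-Mann-Whitney statistic from -0.5 to +0.5, computed with the Universal PBM Analysis Suite. Scale: above 0.35 generally sequence-specific binding.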
With AAGAAACC, the “PBM E-score” value is 0.129.

AGGAATCA: the “PBM E-score” value turned out to be 0.078.

Consider CGGCTAGA, for which the “PBM E-score” value amounted to 0.306.

Take AGTTCGAG: the “PBM E-score” value is -0.00888.

Turning to CGCCGGTC, the “PBM E-score” value is 0.228.

On to ACGCCGAC, for which the “PBM E-score” value was 0.198.

On to GGGTAAAA, for which the “PBM E-score” value stood at 0.143.

As to AGCCGACT, the “PBM E-score” value worked out at -0.00308.

Take AGTTCCAG: the “PBM E-score” value was -0.101.

For the sequence CGCCCGCA, the “PBM E-score” value was -0.0897.

In the case of ACTTTTTG, the “PBM E-score” value was 0.154.

Take CCGGCACG: the “PBM E-score” value is 0.288.

For ATCCCATC, the “PBM E-score” value turned out to be -0.19.

With ACCGCGGT, the “PBM E-score” value is 0.195.

In the case of CCGGCCAC, the “PBM E-score” value is 0.24.

Turning to AATTCCGG, the “PBM E-score” value was 0.387.

Regarding GATGCCAA, the “PBM E-score” value was -0.105.

Regarding GGAGTTGA, the “PBM E-score” value was 0.0129.

For ACGCCGGC, the “PBM E-score” value turned out to be 0.423.

With GTCGCGAC, the “PBM E-score” value was found to be 0.315.

Regarding ATAACGGA, the “PBM E-score” value was 0.278.

As to CCAGCTAA, the “PBM E-score” value turned out to be -0.204.

On to AAAAGCCG, for which the “PBM E-score” value was 0.244.

Regarding ATTTTCGA, the “PBM E-score” value was 0.121.

With CAACGGAA, the “PBM E-score” value was 0.36.

In the case of GGCCGATA, the “PBM E-score” value is 0.264.

As for GGACCCAA, the “PBM E-score” value was -0.081.

On to ATTCGGCC, for which the “PBM E-score” value came to 0.292.

For the sequence ATAGCCGG, the “PBM E-score” value came to 0.388.

Consider CGTTCCGC, for which the “PBM E-score” value was found to be 0.262.

For GCTATAAC, the “PBM E-score” value was -0.00042.

Turning to CGGGAAGC, the “PBM E-score” value came to 0.138.

As for AGCCCGTA, the “PBM E-score” value is -0.276.

For CCTCGGAG, the “PBM E-score” value was 0.277.

Regarding AAGTATCC, the “PBM E-score” value was 0.0522.

As to GATCTGTA, the “PBM E-score” value was -0.0435.

CCGGGTTC: the “PBM E-score” value amounted to 0.356.

Turning to TCGGAACA, the “PBM E-score” value was 0.408.

Consider CGCGTAGC, for which the “PBM E-score” value is -0.0173.

For ACCGGATG, the “PBM E-score” value stood at 0.307.

AATGGGTC: the “PBM E-score” value stood at -0.184.

For the sequence ACGGCAAG, the “PBM E-score” value was found to be 0.0759.

For GACCGGAC, the “PBM E-score” value was 0.245.

Take CACCGGGA: the “PBM E-score” value is 0.152.

Consider TCGCCGAA, for which the “PBM E-score” value came to 0.316.

On to ATTTTCCG, for which the “PBM E-score” value was determined as 0.4.

For AAGTCTAA, the “PBM E-score” value is -0.093.

As for ATCAGGAT, the “PBM E-score” value was 0.115.

Regarding GATAGCGC, the “PBM E-score” value was determined as -0.051.

Regarding CCGCCAAA, the “PBM E-score” value is 0.14.

Regarding AGGCCGGA, the “PBM E-score” value is 0.247.

Regarding GCAGGACA, the “PBM E-score” value stood at 0.11.

Regarding AAATGATA, the “PBM E-score” value was 0.162.

For TCTATAGA, the “PBM E-score” value stood at -0.137.

AATCGGAC: the “PBM E-score” value amounted to 0.152.

Turning to CCGTGCCG, the “PBM E-score” value was found to be 0.312.

For the sequence CCGGAAGC, the “PBM E-score” value amounted to 0.329.

Consider ACGGATCA, for which the “PBM E-score” value is 0.248.

As for TGTTTAAA, the “PBM E-score” value is 0.0737.

As for CAATTCCC, the “PBM E-score” value is 0.178.

As for ACCCAGTG, the “PBM E-score” value was -0.306.

With CGGAACGC, the “PBM E-score” value is 0.241.

Consider CTAGCAGC, for which the “PBM E-score” value was -0.0845.

As for GAAAACCA, the “PBM E-score” value came out at -0.0101.

Regarding ATGCCGGC, the “PBM E-score” value stood at 0.399.

For the sequence GATCGGGC, the “PBM E-score” value was found to be 0.00638.

Consider AGTTACGA, for which the “PBM E-score” value turned out to be 0.107.

As to ATCCGGCA, the “PBM E-score” value is 0.296.

With CTTTCGGC, the “PBM E-score” value came out at 0.201.

For CAATTGCG, the “PBM E-score” value was -0.0249.

In the case of CCGGAGTA, the “PBM E-score” value stood at 0.381.

Take CTAGGAGA: the “PBM E-score” value was -0.0687.

Turning to ACAGCCGC, the “PBM E-score” value is -0.0252.

As to ATGGCCTC, the “PBM E-score” value is -0.106.

As to GACTGCCC, the “PBM E-score” value came to -0.309.

On to ATATTTCC, for which the “PBM E-score” value worked out at 0.177.

In the case of ATTAAAAA, the “PBM E-score” value came out at 0.323.

For GGTTCGGA, the “PBM E-score” value turned out to be 0.281.

As to CAGTTAGA, the “PBM E-score” value was -0.0352.

Consider ACCGAATA, for which the “PBM E-score” value is 0.173.

Regarding ATGGTATA, the “PBM E-score” value turned out to be -0.0158.

As to AGGCGGTA, the “PBM E-score” value was -0.135.

As to GTGTGGGA, the “PBM E-score” value is -0.0509.

As to GGCGGGAA, the “PBM E-score” value was found to be 0.0413.

On to ATTTAGTC, for which the “PBM E-score” value was 0.133.

As to ACCTTTTC, the “PBM E-score” value was -0.076.

With AGTATAAA, the “PBM E-score” value stood at 0.365.
